Shown is part of a subset that was picked to be rich in hits.
IL1B secr inh: inflammasome signaling inhibition, IL-1 beta readout; THP-1 LPS/ATP IL-1B secretion, AlphaLISA, 16 h; active compounds read low; activity change, % at 57.5 µM; 360,000 tested, 4.7% active; AID 743279; in the data active = activity change below about -50%; inconclusive = mostly about -30% to -49%
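THP-1 cells pretreated 1 hr with compounds (up to 57.5 uM final), then stimulated with LPS (250 ng/mL final) plus ATP (1.25 mM final); secreted IL-1B measured by AlphaLISA after 16 hr, decreased signal indicating inhibition.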
HT1080-NT tox: kills 2HG-producing HT-1080-NT fibrosarcoma cells. HT-1080-NT fibrosarcoma viability, CellTiter-Glo ATP luminescence, 48 h. Potency, µM (doses to about 46.1 µM), for the others: top-dose activity, negative = less viability, actives largely listed as cytotoxic. 360,000 tested, 1.6% active;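 note: NT is the 2HG producing partner of a matched IDH1 knockdown line; potency is the fitted concentration of half-maximal effect; 0% = DMSO-treated cells and -100% = media-only wells without cells; nearly all actives have a fitted effect of over 55% in size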
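750 cells/well, RPMI + 5% FBS; 2 h settle, compound pin-transfer, 48 h at 37 degrees C. CellTiter-Glo 10 min RT, luminescence. Normalized to DMSO and media-only wells.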
HT1080 IDH1KD tx: HT-1080 IDH1 knockdown cell toxicity (counter line); HT-1080 IDH1 knockdown viability, ATP luminescence, 48 h; Potency, µM (highest dose often 46.1 µM), inactives show at the highest dose activity, negative = toxicity, actives largely listed as cytotoxic; 360,000 tested, 2% active;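 note: potency is the fitted concentration of half-maximal effect; 0% = DMSO wells and -100% = cell-free medium wells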
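Assay cells: HT-1080 with IDH1 knockdown, 750 per well, RPMI/5% FBS. Exposure: 48 h at 37 °C following 2 h pre-incubation. Read: CellTiter-Glo luminescence; fitted concentration-response, curve class assigned.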
DT40 TDP1 CPT: DT40-hTDP1 cell growth loss with CPT; chicken DT40 Tdp1-/-;hTDP1 cells + 20 nM CPT, ATP luminescence, 48 h; AID 686979; 420,000 tested, 12% active; Potency, µM (doses to about 46.2 µM), for inactives: at the top dose activity change, negative = growth inhibition, usual class: inhibitors; note: potency is the fitted concentration of half-maximal effect; nearly all actives have a fitted effect of over 55% in size
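Chicken DT40 Tdp1-/- cells complemented with human TDP1, 400 cells/well, exposed to compounds plus 20 nM camptothecin for at least 48 h at 37 C; viability read as ATP content by CellTiter-Glo luminescence.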
TDP1 cell noCPT: qHTS for Inhibitors of human tyrosyl-DNA phosphodiesterase 1 (TDP1): qHTS in cells in absence of CPT; Potency, µM (highest dose often 46.2 µM), without a hit: top-dose activity change, negative = growth inhibition, hits mostly inhibitors; 420,000 tested, 15% active; AID 686978, 2013; DT40 Tdp1-/- hTDP1 cells, no CPT, ATP luminescence, 48 h; note: potency is the fitted concentration of half-maximal effect; nearly all actives have a fitted effect of over 55% in size
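No-CPT arm: Tdp1-/-;hTDP1 DT40 cells (400/well) plus compounds, incubated ≥48 hr at 37 °C. Readout CellTiter-Glo luminescence.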
12-LOX inh: blocks human arachidonate 12S-lipoxygenase. 580,000 tested, 1.1% active. purified 12hLO, xylenol orange hydroperoxide absorbance. P18054. Potency, µM (doses to about 108 µM), without a hit: at the highest dose activity change, negative = inhibition, actives largely listed as inhibitors; note: potency is the fitted concentration of half-maximal effect
Target sequence (P18054 whole entry, looked up): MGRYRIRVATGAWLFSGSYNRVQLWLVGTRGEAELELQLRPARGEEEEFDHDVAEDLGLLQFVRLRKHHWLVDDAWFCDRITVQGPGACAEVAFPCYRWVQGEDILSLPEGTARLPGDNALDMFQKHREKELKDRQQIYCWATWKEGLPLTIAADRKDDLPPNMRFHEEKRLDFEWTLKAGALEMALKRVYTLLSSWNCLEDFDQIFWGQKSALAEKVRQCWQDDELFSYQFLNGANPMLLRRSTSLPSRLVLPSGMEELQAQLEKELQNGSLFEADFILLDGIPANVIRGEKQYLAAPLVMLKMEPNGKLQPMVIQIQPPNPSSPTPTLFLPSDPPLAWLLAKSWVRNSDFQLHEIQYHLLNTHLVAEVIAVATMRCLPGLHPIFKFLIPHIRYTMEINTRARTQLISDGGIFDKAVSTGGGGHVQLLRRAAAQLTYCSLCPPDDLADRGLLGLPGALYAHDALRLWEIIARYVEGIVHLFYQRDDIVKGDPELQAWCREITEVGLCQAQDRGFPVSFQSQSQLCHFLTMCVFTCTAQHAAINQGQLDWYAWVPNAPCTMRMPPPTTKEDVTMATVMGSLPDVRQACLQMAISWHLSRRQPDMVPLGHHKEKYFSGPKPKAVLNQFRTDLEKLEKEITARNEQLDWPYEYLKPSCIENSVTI
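Purified human 12hLO at 150 nM in 25 mM Hepes, 0.01% Triton X-100, pH 7.0, preincubated 15 min at room temperature with compound. Reaction started with 40 uM arachidonic acid, 30 min at room temperature. Hydroperoxide measured by Fe-xylenol orange, 573/405 nm absorbance ratio.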
* = called active by the depositor; ? = inconclusive; . = no result shown; [ ] = another dose, or the depositor's remark. Unless noted, calls come from the whole dose curve; as a rule, active = well fitted curve in the direction sought with a large enough effect; inconclusive = small, poorly fitted or top-dose-only effect, or another doubt; inactive = no such curve, though single readings can be large; an effect the other way counts as inactive or inconclusive. Unless noted, % is set by controls: 0 for no effect and ±100 for the full control effect.

SMILES	IL1B secr inh	HT1080-NT tox	HT1080 IDH1KD tx	DT40 TDP1 CPT	TDP1 cell noCPT	12-LOX inh
COc1cc2c(cc1OC)CN(c1ccc([N+](=O)[O-])cc1C#N)CC2	?	-16%	-2%	21µM*	13µM*	-9%
Cc1ccccc1C1=NC(C(F)(F)F)(C(F)(F)F)c2c(n(C)c(=O)n(C)c2=O)N1	-5	2%	-2%	?	23µM*	-3%
COCCNC(=S)N/N=C/c1cc(OC)c(OC)cc1OC	.	.	.	.	.	19%
CCOC(=O)N1CCN(C(C(=O)O)c2ccc(OC)nc2OC)CC1 (stereo not drawn)	.	.	.	.	.	13%
Cc1cc(C(F)F)n2ncc(C(=O)NCCc3ccc(Cl)cc3)c2n1	-8	-3%	-10%	?	?	-17%
CCOC(=O)C(C)NC(=O)c1c(C)oc2ncn(CC(C)C)c(=O)c12 (stereo not drawn)	.	.	.	?	23µM*	?
CC(C)C1CC(CCNCc2ccc3c(c2)OCO3)(c2ccccc2)CCO1 (stereo not drawn)	-69*	18µM*	26µM*	?	?	0%
Cc1nn2cc(-c3cccc(Cl)c3)cnc2c1Br	10	-20%	?	?	5.8µM*	10%
O=C(Oc1cccc2cccnc12)c1ccc(-c2ccccc2)cc1	.	.	.	.	.	-33%
CCOC(=O)C1=CCN(S(=O)(=O)c2ccc(C)cc2)C1c1ccc(C)cc1 (stereo not drawn)	87	-18%	-15%	?	?	-11%
COc1cc(OC)cc(C(=O)NCC(=O)Nc2ccc(-c3ccccc3)cc2)c1	39	2.9µM*	5.8µM*	16µM*	18µM*	-21%
CN(Cc1ccccc1)Cc1nc2c(c(=O)n(C)c(=O)n2C)n1CCc1ccccc1	-10	13%	0%	13µM*	18µM*	7%
COc1cccc(-n2c(SCC(=O)Nc3cc(C)ccc3C)nc3c(oc4ccccc43)c2=O)c1	.	.	.	?	13µM*	-22%
O=C(C[n+]1cc(-c2ccc(Cl)cc2)n2c1CCCCC2)c1ccccc1	-62*	-7%	-14%	6.5µM*	6.5µM*	0%
O=C(CSc1nc2ccccc2c(=O)[nH]1)Nc1ccc(C(=O)O)cc1	-5	14%	7%	4%	-3%	-2%
CCc1ccc(C(=O)CSc2nc3ccccc3c(=O)[nH]2)cc1	51	1%	1%	1.5µM*	1.6µM*	-9%
O=C(C1=C(Nc2ccc3c(c2)OCO3)c2ccccc2S1(=O)=O)N1CCOCC1	.	.	.	.	.	-9%
COc1ccc(CN(C(=O)c2ccc(-c3ccccc3)[nH]2)C(C(=O)NC(C)(C)C)c2ccncc2)cc1 (stereo not drawn)	-83*	-22%	15µM*	?	?	-9%
COc1ccccc1NC(=O)c1cnc(Nc2ccccc2OC)c2ccccc12	33	3.7µM*	?	1.6µM*	1.2µM*	-7%
CC(C)c1ccc(NC(=O)COc2ccc(C3SCCS3)cc2)cc1	13	0%	-6%	?	23µM*	11%
CNC(=S)N/N=C/c1c2ccccc2c(Cl)c2ccccc12	12	-10%	-13%	5.8µM*	5.8µM*	?
O=C(NCCn1ccnc1)c1ccc(OC2CCN(CCc3ccccc3)CC2)cc1	.	.	.	.	.	8%
O=C(Nc1ccc2c(c1)OCCO2)C(C1CC1)N1CCN(C/C=C/c2ccccc2)CC1 (stereo not drawn)	-14	0%	-1%	?	?	-15%
O=C(c1ccoc1)N1CCC(Nc2cccnc2)C1 (stereo not drawn)	.	.	.	.	.	21%
CN(Cc1ccccc1)C(=O)COc1ccc2c(C(F)(F)F)cc(=O)oc2c1	.	.	.	.	.	2%
SMILES	IL1B secr inh	HT1080-NT tox	HT1080 IDH1KD tx	DT40 TDP1 CPT	TDP1 cell noCPT	12-LOX inh
CCOc1ccccc1NS(=O)(=O)c1cc(-c2cnc(C3CC3)o2)ccc1C	.	.	.	-20%	?	-15%
COc1ccccc1-c1nnc(SCC(=O)Nc2cccnc2Cl)n1C	9	?	0%	-13%	-15%	6%
COc1cc2c(cc1OC)C(C)N(S(=O)(=O)c1ccc(C)cc1)CC2 (stereo not drawn)	8	-3%	2%	-19%	?	0%
CCOC(=O)c1c(C)oc2ccc(N(C(=O)c3ccncc3)S(=O)(=O)c3ccc(Br)cc3)cc12	.	.	.	.	.	-24%
COc1ccc(S(=O)(=O)NCC2CCCN(C(=O)CC3CCCC3)C2)cc1 (stereo not drawn)	-7	-3%	?	-57%	?	-17%
CCNC(=O)c1ccccc1SCC(=O)Nc1ccc(F)cc1	-8	12%	14%	16µM*	?	-9%
CCOC(=O)c1nc2ccccc2c(=O)[nH]1	-15	13%	1%	-9%	-2%	23%
CN1CCN(C(=O)C2=C[C@@H](c3coc4ccccc4c3=O)C[C@@H](OCc3ccc(CO)cc3)O2)CC1	12	7%	14%	2%	-8%	-14%
Cc1ccc(NC(=S)NC(=O)c2ccc(-c3ccc(Cl)cc3)o2)c(O)c1	0	?	?	21µM*	21µM*	?
Cc1nn(Cc2c(F)c(F)c(F)c(F)c2F)c(C)c1NC(=O)c1cccc(COc2ccccc2Cl)c1	6	?	-28%	?	?	2%
COc1ccc(CNC(=O)CCc2ncc(-c3ccc(C)c(C)c3)o2)cc1	.	.	.	.	.	19%
Cc1ccc(C(O)CN2C3=NCCN3c3ccccc32)cc1 (stereo not drawn)	-10	-1%	2%	23µM*	16µM*	0%
O=S(=O)(c1ccccc1)N1CCC(Oc2ccc(-n3cnnn3)cc2)CC1	-5	-12%	-7%	?	?	40%
COc1ccc(S(=O)(=O)N2CCCC2CNC(=O)C(=O)NCc2ccc(C)cc2)cc1 (stereo not drawn)	-7	-22%	-13%	?	16µM*	-29%
Cc1ccc(SCCNC(=S)Nc2ccc(F)cc2)cc1	.	.	.	.	.	50µM*
COc1ccccc1C(=O)Nc1cccc(C2OC(=O)N(Cc3ccc(C)cc3)C2C(N)=O)c1 (stereo not drawn)	.	.	.	.	.	39%
CCC(C)N(C(=O)CSc1nc(C)c(C)c(C)c1C#N)C1CCS(=O)(=O)C1 (stereo not drawn)	-5	-11%	-17%	-6%	21µM*	397%
Cc1ccc(CNC(=O)CSc2ncc(C(=O)Nc3ccccc3)c(=O)n2C)cc1	24	2%	11%	12µM*	15µM*	6%
O=c1c2ccccc2sn1-c1ccc(S(=O)(=O)N2CCCCC2)cc1	-91*	2%	0%	2.1µM*	16µM*	?
CC(C(=O)Nc1cc(C(F)(F)F)ccc1Cl)n1nnc2sc3c(c2c1=O)CCCC3 (stereo not drawn)	.	.	.	23µM*	16µM*	-7%
Cn1c2c(c(=O)n(C)c1=O)C(C(F)(F)F)(C(F)(F)F)N=C(C1CCCCC1)N2	-11	-27%	-20%	18µM*	26µM*	2%
O=C(O)CSc1nc2ccccc2n1Cc1ccccc1	5	-1%	-8%	-6%	-19%	?
COc1ccc(C2c3c(-c4ccccc4O)n[nH]c3C(=O)N2CCCO)cc1OC (stereo not drawn)	.	.	.	.	.	19%
CC1CCCCN1C(=S)NC(=O)c1cccs1 (stereo not drawn)	10	-6%	-7%	?	16µM*	-28%

Bioassay records deposited in PubChem BioAssay by National Center for Advancing Translational Sciences (NCATS).
